Laboratory results as given in the OligoGym collection.

These sequences were tested against WDR33 (assay: pooled miR-30 sensor sort-seq; sequence = guide strand). Conditions: shRNA.
Note: reference of the scale not given here.

| Sequence | sensor-assay potency score (higher = more potent) |
| --- | --- |
| TAGTATATTGTAATGTAGCCAT | -0.402 |
| TTTATTTTGCATCCAAGCCTGC | -0.562 |
| TTGAGGACCAGAACTACCTTGT | 0.395 |
| TTAGATTATATCGATCTCGCAT | 0.262 |
| TAAACTGTCCCTGTGGACCTGG | -0.115 |
| TACATCTCTAACATATTGCAAA | -1.19 |
| TAGTATGGTCATTTGAGCCTGA | 0.248 |
| TAGGATTATTCAACATTCCTAT | -0.157 |

These sequences were tested against WDR34 in the same assay as above. Conditions: shRNA.

| Sequence | sensor-assay potency score (higher = more potent) |
| --- | --- |
| TTGCTTGATCAAAACTGTGGGT | -0.138 |
| TTTGCTTGATCAAAACTGTGGG | 0.652 |
| TTGAGGGAGAGCTGCAGCGAAG | -1.68 |
| ATACTTGAGGGAGAGCTGCAGC | -0.787 |
| AATTCTTGTTCAGCTCTCGGAT | -0.793 |
| ATCTGCTGCTGCTCGGTCCAGT | -0.627 |
| TTCTTGAGCTTGGTGCTCCGTG | -0.384 |
| TTAAGCGTGCTCCAGTCCCCAT | -1.36 |
| ATACAGACAAGACACCATCTGC | -0.609 |
| TTTCTGGAGATCAAACAGCTGC | -0.424 |
| TTGAACTCCAGACAGTAGACAG | -1.12 |
| TGCTTGATCAAAACTGTGGGTT | -0.0783 |
